Measurements published in PMC7862700, “An all-to-all approach to the identification of sequence-specific readers for epigenetic DNA modifications on cytosine”.

Legend:
Test in all cases: DAPPL (digital affinity profiling via proximity ligation, sequencing); 10 mM Tris-HCl pH 7.5, 50 mM NaCl, 1 mM DTT, 4% glycerol, room temperature, 30 min; GST-TFs on glutathione beads, 16-mer random dsDNA library, 0.1% formaldehyde crosslink after washing; high values mean tight binding
Conditions in all cases: protein: recombinant; tags: N-terminal GST; dsDNA, one strand shown
[1] = biological target: T1, FLI1 (Homo sapiens, UniProt Q01543 1-452)
T1 sequence: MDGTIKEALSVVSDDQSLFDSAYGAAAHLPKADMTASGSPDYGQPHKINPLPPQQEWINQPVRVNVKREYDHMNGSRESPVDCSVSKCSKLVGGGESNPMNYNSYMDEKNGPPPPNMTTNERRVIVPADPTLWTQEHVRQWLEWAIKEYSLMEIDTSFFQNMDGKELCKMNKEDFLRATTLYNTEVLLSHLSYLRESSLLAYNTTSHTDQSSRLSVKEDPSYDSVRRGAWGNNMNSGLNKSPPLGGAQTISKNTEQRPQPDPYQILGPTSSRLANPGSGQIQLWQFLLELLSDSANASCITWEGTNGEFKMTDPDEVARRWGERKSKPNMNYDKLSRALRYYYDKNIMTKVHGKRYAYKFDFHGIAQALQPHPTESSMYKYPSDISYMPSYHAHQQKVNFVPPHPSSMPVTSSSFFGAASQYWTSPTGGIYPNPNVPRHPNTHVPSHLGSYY
In short: (§1)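 Human transcription factors carrying a GST fusion were produced in yeast, bound to glutathione beads, tagged with DNA barcodes and pooled together with a tag-only sample. Each pool was held with 200 nmole of a random double-stranded 16-mer DNA library in Tris/NaCl/DTT/glycerol buffer for 30 min at room temperature, then washed, crosslinked in 0.1% formaldehyde, proximity-ligated with BsaI/T4 ligase (1 h, 37 °C), PCR-amplified and sequenced on an Illumina NextSeq500. Binding signal is the read frequency of each hexamer for a given factor divided by its frequency in the tag-only sample.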

[2] = biological target: T2, ELK1 (Homo sapiens, UniProt P19419 1-428)
T2 sequence: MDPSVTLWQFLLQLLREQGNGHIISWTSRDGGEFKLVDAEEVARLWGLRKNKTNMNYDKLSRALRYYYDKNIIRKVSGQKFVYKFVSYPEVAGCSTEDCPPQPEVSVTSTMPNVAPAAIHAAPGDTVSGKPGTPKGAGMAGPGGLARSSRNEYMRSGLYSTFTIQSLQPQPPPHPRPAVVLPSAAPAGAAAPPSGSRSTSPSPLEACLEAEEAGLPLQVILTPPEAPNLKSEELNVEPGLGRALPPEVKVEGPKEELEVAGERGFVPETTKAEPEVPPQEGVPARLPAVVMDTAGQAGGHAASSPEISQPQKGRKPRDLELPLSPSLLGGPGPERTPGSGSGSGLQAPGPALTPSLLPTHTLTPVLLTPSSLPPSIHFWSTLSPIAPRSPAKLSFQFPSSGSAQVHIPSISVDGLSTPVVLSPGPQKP
In short: as §1

[3] = biological target: T3, GABPA (Homo sapiens, UniProt Q06546 1-454)
T3 sequence: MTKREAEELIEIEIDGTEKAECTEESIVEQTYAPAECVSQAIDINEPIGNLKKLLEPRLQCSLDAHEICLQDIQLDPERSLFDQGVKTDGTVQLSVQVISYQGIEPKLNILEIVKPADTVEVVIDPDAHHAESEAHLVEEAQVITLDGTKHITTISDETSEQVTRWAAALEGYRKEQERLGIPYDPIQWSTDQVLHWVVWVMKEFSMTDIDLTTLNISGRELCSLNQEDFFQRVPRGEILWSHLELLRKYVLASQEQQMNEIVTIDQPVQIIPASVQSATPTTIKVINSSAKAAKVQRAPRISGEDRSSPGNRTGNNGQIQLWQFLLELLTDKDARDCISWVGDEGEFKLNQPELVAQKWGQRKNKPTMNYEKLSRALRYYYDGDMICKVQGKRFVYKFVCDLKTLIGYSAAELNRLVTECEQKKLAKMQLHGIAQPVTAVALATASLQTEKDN
In short: as §1

[4] = biological target: ELF1 (Homo sapiens, UniProt P32519 1-619)
In short: as §1

[5] = biological target: T4, EHF (Homo sapiens, UniProt Q9NZC4 1-300)
T4 sequence: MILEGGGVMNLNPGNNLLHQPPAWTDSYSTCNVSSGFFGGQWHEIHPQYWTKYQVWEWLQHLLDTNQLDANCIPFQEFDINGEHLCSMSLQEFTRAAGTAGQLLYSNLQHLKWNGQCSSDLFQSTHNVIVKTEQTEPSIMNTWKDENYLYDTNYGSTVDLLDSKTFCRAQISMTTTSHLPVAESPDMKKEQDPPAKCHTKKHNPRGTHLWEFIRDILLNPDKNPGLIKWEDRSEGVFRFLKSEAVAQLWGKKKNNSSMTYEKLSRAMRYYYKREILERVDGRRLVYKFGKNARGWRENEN
In short: as §1

[6] = biological target: SPIB (Homo sapiens, UniProt Q01892 1-262)
In short: as §1

[7] = biological target: T5, ETV2 (Homo sapiens, UniProt O00321 1-342)
T5 sequence: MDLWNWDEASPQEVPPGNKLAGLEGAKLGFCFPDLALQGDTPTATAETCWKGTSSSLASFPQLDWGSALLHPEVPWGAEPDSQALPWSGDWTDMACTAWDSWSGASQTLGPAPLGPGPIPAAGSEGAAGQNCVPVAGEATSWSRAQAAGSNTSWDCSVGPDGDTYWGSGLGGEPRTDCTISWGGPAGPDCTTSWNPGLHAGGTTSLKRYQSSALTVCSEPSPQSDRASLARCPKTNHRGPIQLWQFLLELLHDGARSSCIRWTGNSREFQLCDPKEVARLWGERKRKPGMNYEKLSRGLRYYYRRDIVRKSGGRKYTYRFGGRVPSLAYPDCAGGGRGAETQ
In short: as §1

[8] = biological target: ETV1 (Homo sapiens, UniProt P50549 1-477)
In short: as §1

[9] = biological target: T6, ERF (Homo sapiens, UniProt P50548 1-548)
T6 sequence: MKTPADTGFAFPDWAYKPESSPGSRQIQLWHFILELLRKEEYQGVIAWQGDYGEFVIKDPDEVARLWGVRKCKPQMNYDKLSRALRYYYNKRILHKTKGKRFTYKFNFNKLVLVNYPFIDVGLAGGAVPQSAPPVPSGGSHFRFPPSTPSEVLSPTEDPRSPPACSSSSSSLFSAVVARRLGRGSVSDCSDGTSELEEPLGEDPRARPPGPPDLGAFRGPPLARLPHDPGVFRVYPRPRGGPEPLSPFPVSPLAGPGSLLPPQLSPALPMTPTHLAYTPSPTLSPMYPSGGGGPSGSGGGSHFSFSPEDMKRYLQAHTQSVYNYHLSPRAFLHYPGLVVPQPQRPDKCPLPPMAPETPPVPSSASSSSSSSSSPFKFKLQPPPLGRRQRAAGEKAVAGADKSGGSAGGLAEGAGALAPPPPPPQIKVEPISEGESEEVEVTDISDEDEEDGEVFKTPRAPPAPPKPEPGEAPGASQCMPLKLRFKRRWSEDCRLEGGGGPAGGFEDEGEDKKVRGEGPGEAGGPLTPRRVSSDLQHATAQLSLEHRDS
In short: as §1

[10] = biological target: T7, ETV3L (Homo sapiens, UniProt Q6ZN32 1-361)
T7 sequence: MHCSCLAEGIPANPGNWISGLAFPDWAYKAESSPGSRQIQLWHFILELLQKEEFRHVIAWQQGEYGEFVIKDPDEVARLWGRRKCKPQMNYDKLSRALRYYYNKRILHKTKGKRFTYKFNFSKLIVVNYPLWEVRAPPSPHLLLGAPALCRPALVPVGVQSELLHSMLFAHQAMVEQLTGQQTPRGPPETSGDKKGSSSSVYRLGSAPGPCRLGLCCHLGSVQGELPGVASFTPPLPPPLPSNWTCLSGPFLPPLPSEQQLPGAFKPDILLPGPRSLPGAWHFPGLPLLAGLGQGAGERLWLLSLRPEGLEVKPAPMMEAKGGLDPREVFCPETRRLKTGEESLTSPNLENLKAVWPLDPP
In short: as §1

[11] = biological target: T8, ETS2 (Homo sapiens, UniProt P15036 1-469)
T8 sequence: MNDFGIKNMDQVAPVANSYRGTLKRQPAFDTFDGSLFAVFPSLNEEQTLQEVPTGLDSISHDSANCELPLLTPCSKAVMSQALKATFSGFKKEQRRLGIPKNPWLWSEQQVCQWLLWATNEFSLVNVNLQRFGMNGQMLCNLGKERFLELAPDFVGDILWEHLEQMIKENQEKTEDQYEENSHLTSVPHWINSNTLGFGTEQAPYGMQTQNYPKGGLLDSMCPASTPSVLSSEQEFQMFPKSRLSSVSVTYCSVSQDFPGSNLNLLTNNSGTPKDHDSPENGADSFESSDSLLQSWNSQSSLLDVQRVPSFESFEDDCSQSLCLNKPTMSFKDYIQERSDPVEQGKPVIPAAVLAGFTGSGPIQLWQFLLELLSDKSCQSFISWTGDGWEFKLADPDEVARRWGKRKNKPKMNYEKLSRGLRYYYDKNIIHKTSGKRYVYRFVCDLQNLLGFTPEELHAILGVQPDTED
In short: as §1

[12] = biological target: ETV6 (Homo sapiens, UniProt P41212 1-452)
In short: as §1

ETV6, sequence (P41212 whole entry): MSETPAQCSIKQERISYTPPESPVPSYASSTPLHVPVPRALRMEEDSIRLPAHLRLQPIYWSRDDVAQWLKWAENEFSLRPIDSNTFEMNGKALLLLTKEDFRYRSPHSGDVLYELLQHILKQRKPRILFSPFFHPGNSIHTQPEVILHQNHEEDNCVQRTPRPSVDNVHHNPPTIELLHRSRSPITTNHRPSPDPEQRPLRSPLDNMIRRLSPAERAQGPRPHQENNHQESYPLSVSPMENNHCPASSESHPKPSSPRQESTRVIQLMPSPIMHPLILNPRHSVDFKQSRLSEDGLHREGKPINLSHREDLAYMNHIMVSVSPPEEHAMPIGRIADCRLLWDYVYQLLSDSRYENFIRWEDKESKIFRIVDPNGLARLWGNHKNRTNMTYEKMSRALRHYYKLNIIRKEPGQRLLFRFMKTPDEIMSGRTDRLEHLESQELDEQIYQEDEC
ETV1, sequence (P50549 whole entry): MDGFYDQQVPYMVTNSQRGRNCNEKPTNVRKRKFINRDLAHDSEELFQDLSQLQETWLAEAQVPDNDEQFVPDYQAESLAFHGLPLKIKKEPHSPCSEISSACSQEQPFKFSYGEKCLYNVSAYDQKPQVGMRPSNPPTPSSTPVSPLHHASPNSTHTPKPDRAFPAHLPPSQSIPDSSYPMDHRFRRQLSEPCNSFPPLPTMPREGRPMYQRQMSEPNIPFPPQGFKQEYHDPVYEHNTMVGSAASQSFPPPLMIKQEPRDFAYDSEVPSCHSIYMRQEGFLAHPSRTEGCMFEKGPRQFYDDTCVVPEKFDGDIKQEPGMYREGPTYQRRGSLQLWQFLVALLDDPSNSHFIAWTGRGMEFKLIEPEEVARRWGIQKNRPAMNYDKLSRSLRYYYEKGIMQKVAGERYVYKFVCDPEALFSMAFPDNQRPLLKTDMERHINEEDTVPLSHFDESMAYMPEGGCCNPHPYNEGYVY
SPIB, sequence (Q01892 whole entry): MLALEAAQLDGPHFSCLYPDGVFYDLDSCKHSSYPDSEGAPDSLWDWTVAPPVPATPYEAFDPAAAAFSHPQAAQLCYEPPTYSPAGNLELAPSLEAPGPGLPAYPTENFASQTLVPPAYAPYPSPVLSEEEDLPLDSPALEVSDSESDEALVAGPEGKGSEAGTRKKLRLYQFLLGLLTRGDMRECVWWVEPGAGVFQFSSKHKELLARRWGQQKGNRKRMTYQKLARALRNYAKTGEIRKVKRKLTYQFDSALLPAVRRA
ELF1, sequence (P32519 whole entry): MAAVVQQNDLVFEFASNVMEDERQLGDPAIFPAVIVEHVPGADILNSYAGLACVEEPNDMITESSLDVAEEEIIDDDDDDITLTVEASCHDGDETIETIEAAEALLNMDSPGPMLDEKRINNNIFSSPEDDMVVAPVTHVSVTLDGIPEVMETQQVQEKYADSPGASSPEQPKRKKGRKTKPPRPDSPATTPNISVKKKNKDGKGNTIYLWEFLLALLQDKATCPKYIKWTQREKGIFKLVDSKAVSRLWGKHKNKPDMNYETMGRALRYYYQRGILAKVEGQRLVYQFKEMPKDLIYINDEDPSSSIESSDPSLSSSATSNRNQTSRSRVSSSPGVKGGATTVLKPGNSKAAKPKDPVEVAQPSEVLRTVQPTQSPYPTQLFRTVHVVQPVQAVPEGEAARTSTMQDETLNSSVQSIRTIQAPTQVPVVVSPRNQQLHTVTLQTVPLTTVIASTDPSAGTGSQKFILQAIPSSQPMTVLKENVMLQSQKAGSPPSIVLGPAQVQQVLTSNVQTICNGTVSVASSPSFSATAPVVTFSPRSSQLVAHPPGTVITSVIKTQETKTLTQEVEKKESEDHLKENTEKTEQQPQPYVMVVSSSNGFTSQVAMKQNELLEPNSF

GCATCT
binding signal [1]: 1.03 fold enrichment (6-mer frequency, TF over GST control)
binding signal [2]: 1.02 fold enrichment (6-mer frequency, TF over GST control)
binding signal [3]: 1.03 fold enrichment (6-mer frequency, TF over GST control)
binding signal [4]: 1.02 fold enrichment (6-mer frequency, TF over GST control)
binding signal [5]: 1.06 fold enrichment (6-mer frequency, TF over GST control)
binding signal [6]: 1.02 fold enrichment (6-mer frequency, TF over GST control)
binding signal [7]: 1 fold enrichment (6-mer frequency, TF over GST control)
binding signal [8]: 1.09 fold enrichment (6-mer frequency, TF over GST control)
binding signal [9]: 1.04 fold enrichment (6-mer frequency, TF over GST control)
binding signal [10]: 1.05 fold enrichment (6-mer frequency, TF over GST control)
binding signal [11]: 1.04 fold enrichment (6-mer frequency, TF over GST control)
binding signal [12]: 1.01 fold enrichment (6-mer frequency, TF over GST control)
